Screens as filed in PubChem BioAssay.
SIRT5 inh – SIRT5 desuccinylase inhibitors, primary screen, biochemical, fluorescence imaging, single point, set 5; AID 652115, 2013; hit rate 1.1% among 330,000; Purified SirT5, succinyl-peptide AMC, trypsin-coupled fluorescence; NAD-dependent protein deacylase sirtuin-5, mitochondrial (Homo sapiens), Q9NXA8; inhibition, % at 15 µM; in the data active = inhibition above about 15%
PvdQ acylase – P. aeruginosa PvdQ acylase inhibitors, primary screen, biochemical, fluorescence, plate reader and imaging, single point | purified PvdQ acylase | inhibition, % at 10 µM | hit rate 0.063% among 340,000 | PvdQ acylase [Pseudomonas aeruginosa LESB58]; in the data active = inhibition above about 30%, passing the limit was not always enough;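 also: 0% = vehicle neutral wells and 100% = reference inhibitor wells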
CDK5 p35 inh – inhibitors of human CDK5/p35 kinase, primary screen, biochemical, single concentration. Recombinant CDK5/p35, ADP-Glo luminescence, 60 min. Cyclin-dependent kinase 5 (Homo sapiens) + Cyclin-dependent kinase 5 activator 1 (Homo …. inhibition, % at 10 µM. hit rate 0.01% among 330,000;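 active = highest replicate inhibition of at least 50% and at least 75% of replicates reaching 50%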;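 also: plate controls were DMSO neutral control for no effect and GW8510 at 10 µM for full effect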
FGF22 binding – binders of human FGF22 protein, primary screen, FGF22 synaptogenesis inhibitor project, biophysical, thermal shift, single point; recombinant FGF22 thermal shift, SYPRO orange fluorescence; percent of sucrose octasulfate shift, DMSO zero; AID 651658, 2012; hit rate 1.5% among 340,000; activity (Tm shift, normalised), % at 9.99 µM;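 active = mean Tm shift, scaled 0 neutral to 100 positive control, at about 1.3% or above, every replicate too, limit read from the data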
Target sequence (Q9HCT0 whole entry, looked up): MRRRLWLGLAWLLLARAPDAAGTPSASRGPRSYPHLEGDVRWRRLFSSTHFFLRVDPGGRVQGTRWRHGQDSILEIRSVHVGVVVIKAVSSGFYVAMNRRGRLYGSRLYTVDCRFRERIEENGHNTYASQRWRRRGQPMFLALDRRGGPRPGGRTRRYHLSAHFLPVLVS
dFosB activator – activators of delta FosB homodimer, primary screen, biochemical, fluorescence polarization, TAMRA-CDK5 oligo, single point; Protein FosB (Mus musculus), P13346; purified delta FosB; percent of positive-control signal above neutral wells; activation, % at 25 µM; hit rate 0.99% among 340,000;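 active = mean activation above about 17%, with every replicate also reaching it, limit read from the data, passing the limit was not always enough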
Target sequence (P13346 whole entry, looked up): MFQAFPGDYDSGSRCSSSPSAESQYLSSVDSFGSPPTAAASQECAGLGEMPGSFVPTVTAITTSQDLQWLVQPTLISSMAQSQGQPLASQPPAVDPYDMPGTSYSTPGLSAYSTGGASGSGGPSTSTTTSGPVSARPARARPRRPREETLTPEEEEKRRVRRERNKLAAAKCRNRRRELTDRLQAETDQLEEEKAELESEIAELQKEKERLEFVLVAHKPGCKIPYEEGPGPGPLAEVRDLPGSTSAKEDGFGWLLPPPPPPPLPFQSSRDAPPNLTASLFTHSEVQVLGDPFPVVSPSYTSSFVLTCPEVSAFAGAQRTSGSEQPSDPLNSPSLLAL
PglD DTNB – C. jejuni PglD acetyltransferase inhibitors, primary screen, biochemical, DTNB colorimetric, single point. UDP-N-acetylbacillosamine N-acetyltransferase PglD (Campylobacter jejuni). hit rate 0.098% among 360,000. purified PglD enzyme, DTNB colorimetric CoA detection. inhibition, % at 12.5 µM; in the data active = inhibition above about 16%, passing the limit was not always enough
The depositor's hits bear a star; ? = inconclusive; . = no result given. Most compounds without a hit are left out; they make up all but 2.8% or so of the library.

SMILES	SIRT5 inh	PvdQ acylase	CDK5 p35 inh	FGF22 binding	dFosB activator	PglD DTNB
O=C(O)c1ccccc1NS(=O)(=O)c1ccc(NNC(=S)Nc2ccc(OC(F)F)cc2)c([N+](=O)[O-])c1	24*	9	12	.	6	.
NNC(=O)c1cccc(S(=O)(=O)Nc2cccc(C(F)(F)F)c2)c1	-3	-11	-2	0	-8	5
Cn1c(/C=N/Nc2nc3ccccc3[nH]2)nc2ccccc21	3	-6	4	1	-2	.
C[C@@H]1CN([C@H](C)CO)C(=O)Cc2cc(NC(=O)Nc3cccc4ccccc34)ccc2O[C@H]1CN(C)C(=O)Nc1ccc(C(F)(F)F)cc1	13	.	.	0	.	-4
O=C(CN1CC(=O)Nc2ccccc21)Nc1ccc(F)c(F)c1	-4	-11	-2	43*	-8	.
CCC(C)[C@H]1CN=C(N)N1CCCc1cc(OC)c(OC)c(OC)c1 (some centres not stated)	23*	19	-2	0	0	-2
CCOC(=O)c1cnc2nc(C)nn2c1N	69*	-3	0	43*	4	-7
Cn1cccc1C(C#N)c1ncc(C(F)(F)F)cc1Cl (configuration not stated)	11	-1	-1	0	-3	6
O=C(CSc1nc2ccccc2[nH]1)Nc1ccc(F)cc1	-2	-16	0	0	-9	7
C[C@H](CO)N1C[C@H](C)[C@@H](CN(C)Cc2ccc(C(=O)O)cc2)Oc2ccc(NC(=O)C3CC3)cc2CC1=O	7	.	.	0	.	12
C[C@@H]1CCCCO[C@@H](CN(C)S(C)(=O)=O)[C@@H](C)CN([C@H](C)CO)C(=O)c2cc(NS(=O)(=O)c3ccc(F)cc3)ccc2O1	0	.	.	1	.	-1
CC(=O)OC1CCC2(C)C(CCC3C2CC(=O)C2(C)C3CC(C(C(C)=O)C(C)=O)C2C(C)=O)C1 (configuration not stated)	0	-16	-1	0	-13	-2
O=C1CN(S(=O)(=O)Cc2ccccc2)C[C@H]2[C@@H](c3ccc(C#Cc4ccccc4)cc3)[C@@H](CO)N12	11	.	.	.	.	.
CCOP(=O)(OCC)c1nc(-c2ccccc2Cl)oc1N1CCOCC1	2	-9	0	45*	-5	.
Cc1ccc(Cc2c(-c3ccccc3)nc3ccc(Br)cn23)cc1	-14	.	.	0	.	3
CC(C)CC#Cc1ccc2c(c1)O[C@@H](CN(C)Cc1cccnc1)[C@@H](C)CN([C@H](C)CO)S2(=O)=O	.	.	.	0	.	-1
C[C@@H]1CN([C@@H](C)CO)C(=O)c2cc(NC(=O)CCN3CCOCC3)ccc2O[C@H]1CN(C)Cc1ccc(C(F)(F)F)cc1	26*	.	.	0	.	2
COc1ccc(NC(=O)N2CCN(C(=O)Nc3ccc(OC)cc3)CC2)cc1	1	10	1	0	-2	4
Cc1c(N=N/C(C(=O)Nc2ccccc2)=C(/O)c2ccccc2)c(=O)n(-c2ccccc2)n1C	-2	8	0	0	-4	.
CCn1nc(C)c(CCC(=O)O)c1C	1	5	3	43*	-5	.
Cn1cc(Br)c(C(=O)Nc2c(F)c(F)c(F)c(F)c2F)n1	21*	-8	0	0	3	0
COc1ccc(S(=O)(=O)N2CCOC2CNC(=O)C(=O)NCc2ccco2)cc1C (configuration not stated)	-3	-15	0	0	-5	-8
CCOC(=O)C1=CCC2C(=O)N(C3CCCCC3)C(=O)C12 (configuration not stated)	18*	.	.	1	.	-3
Cc1ccc(/C=N\NC(=O)c2cc(OCC(F)(F)F)ccc2OCC(F)(F)F)cc1	.	-22	0	.	9	-2
COc1ccc(S(=O)(=O)N2C(=O)/C(=C3\SC(N)=NC3=O)c3ccccc32)cc1	0	-4	-2	0	24*	-2
SMILES	SIRT5 inh	PvdQ acylase	CDK5 p35 inh	FGF22 binding	dFosB activator	PglD DTNB
CCN1CCN(CC(=O)Nc2nc3ccccc3s2)CC1	1	-13	-2	0	-5	5
CC(=O)c1ccc(OCc2cccc(C(F)(F)F)c2)cc1O	-3	-6	0	43*	4	.
C[C@@H]1CN([C@H](C)CO)C(=O)c2cc(NS(=O)(=O)c3ccc(Cl)cc3)ccc2O[C@@H](C)CCCCO[C@H]1CN(C)C(=O)Nc1ccc(C(F)(F)F)cc1	22*	.	.	-1	.	2
CC(=O)N1C(=O)N(C)C2C1N(C(C)=O)C(=O)N2C (configuration not stated)	.	-1	-1	.	2	-6
CCN(CC)S(=O)(=O)c1ccc(NC2=NS(=O)(=O)c3ccccc32)cc1	-1	-7	2	0	1	3
O=C(Cc1ccccn1)NCC[C@H]1CC[C@H](NS(=O)(=O)c2ccccc2)[C@H](CO)O1	16*	.	.	0	.	-1
CCCCNC(=O)CSc1nc2c(sc(=S)n2-c2cc(Cl)ccc2OC)c(=O)[nH]1	-2	0	-1	1.4*	2	1
C[C@@H]1CN([C@H](C)CO)C(=O)c2cc(NS(C)(=O)=O)ccc2O[C@@H]1CN(C)S(=O)(=O)c1cccs1	-4	.	.	0	.	-3
CN(C)CCN(C(=O)c1ccc(C(=O)c2ccccc2)cc1)c1nc2cc3c(cc2s1)OCO3	-1	8	0	0	?	-3
CCc1nc2ccccc2n1CCc1ccccc1	-5	6	-1	0	-4	.
Nc1nc(NCCCN2CCOCC2)nc(Nc2cccc(F)c2)c1[N+](=O)[O-]	-1	4	0	0	26*	.
COc1ccc(NC(=O)N2CCCCN3[C@H](C2)[C@H](c2ccc(C#Cc4ccccc4)cc2)[C@@H]3CO)cc1	.	.	.	.	.	-1
Cc1cc(Br)c(NC(=O)COC(=O)CC2CC3CCC2C3)c(Br)c1 (configuration not stated)	19*	-4	-4	0	-2	1
Cc1cnc(C(=O)OCC(=O)C23CC4CC(CC(C4)C2)C3)cn1	17*	15	0	0	0	3
